For some of these results: Measured potencies and affinities stand elsewhere. The source made the active and inactive calls. Unless noted, the rule behind the calls is not given here.
Columns and labels:
[1] = antimalarial activity against Dd2 strain (AID 2302;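 active = growth inhibition above 50% at the single 2 µM test dose, taken to imply half-maximal potency below 2 µM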;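 note: 0% = DMSO untreated growth and 100% = chloroquine plus artemisinin killed control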); details: P. falciparum Dd2 in RBCs, LDH growth readout, 72 h; at 2 µM; stronger effect = higher value
[2] = human hepatoma cell viability loss – ATP luminescence, cytotoxicity control for P. falciparum antimalarial project, primary screen (AID 2303;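 active = inhibition above 50%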;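 note: 0% = DMSO wells and 100% = digitonin-killed cells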); details: HepG2 viability, 24-48 h, at 10 µM, stronger effect = higher value
[3] = biological target: L-lactate dehydrogenase (Plasmodium falciparum (isolate CDC / Honduras)) (UniProt Q27743); test: PfLDH activity inhibition – cell lysate, 3D7 strain, counter-screen for P. falciparum growth inhibition project (AID 2304);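 note: 0% = vehicle and 100% = reference inhibitor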; details: P. falciparum 3D7 crude extract, LDH APAD/NBT absorbance; at 2 µM; stronger effect = higher value
[4] = inhibition of 3D7 malaria parasite growth – strain 3D7 (AID 2306);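 note: 0% = DMSO wells and 100% = chloroquine plus artemisinin control wells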; details: P. falciparum 3D7 erythrocytic growth, LDH absorbance, 72 h; at 2 µM; stronger effect = higher value
[5] = biological target: Calcium-dependent protein kinase 1 (Plasmodium falciparum (isolate 3D7)) (UniProt P62344); test: PfCDPK1 kinase inhibitors, biochemical, TCAMS library (AID 1159585; cut-off not given, nearly all actives have IC50 up to about 0.98 µM;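 note: inhibitors leave more ATP so luminescence rises with inhibition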); details: recombinant PfCDPK1, Kinase-Glo ATP depletion luminescence
[6] = biological target: Plasmodium falciparum protein kinase 6 (PK6, PF3D7_1337100) (UniProt Q8IDW1); test: PfPK6 kinase inhibitors, biochemical, TCAMS library (AID 1159586); details: recombinant PfPK6, Kinase-Glo ATP depletion luminescence
[7] = biological target: Protein kinase 7 (PK7), Plasmodium falciparum 3D7 (PF3D7_0213400) (UniProt Q7YTF7); test: inhibition of Plasmodium PK7 catalytic activity – biochemical, TCAMS antimalarial set, Kinase-Glo luminescence (AID 1159587); details: recombinant PfPK7, Kinase-Glo ATP depletion luminescence
[8] = biological target: Calcium-dependent protein kinase 4 (Plasmodium falciparum (isolate 3D7)) (UniProt Q8IBS5); test: PfCDPK4 kinase inhibitors, biochemical, TCAMS library (AID 1159588; cut-off not given, nearly all actives have IC50 up to about 0.91 µM); details: recombinant PfCDPK4, Kinase-Glo ATP depletion luminescence
Calcium-dependent protein kinase 4 (Plasmodium falciparum (isolate 3D7)), sequence (Q8IBS5 whole entry, looked up): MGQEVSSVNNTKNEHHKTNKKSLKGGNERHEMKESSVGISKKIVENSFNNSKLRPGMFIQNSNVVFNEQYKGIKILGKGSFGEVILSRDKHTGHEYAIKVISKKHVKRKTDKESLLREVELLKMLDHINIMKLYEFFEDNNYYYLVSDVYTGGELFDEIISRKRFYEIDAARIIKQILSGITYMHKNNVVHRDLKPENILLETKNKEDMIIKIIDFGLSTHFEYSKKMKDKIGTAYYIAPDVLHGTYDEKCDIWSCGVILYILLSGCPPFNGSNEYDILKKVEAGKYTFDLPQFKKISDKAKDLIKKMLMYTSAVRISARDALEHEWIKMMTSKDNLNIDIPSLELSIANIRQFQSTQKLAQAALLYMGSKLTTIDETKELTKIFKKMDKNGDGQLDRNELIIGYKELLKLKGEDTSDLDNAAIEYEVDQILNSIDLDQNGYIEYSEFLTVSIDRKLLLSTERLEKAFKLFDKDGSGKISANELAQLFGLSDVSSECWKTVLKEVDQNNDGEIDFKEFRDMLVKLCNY

Plasmodium falciparum protein kinase 6 (PK6, PF3D7_1337100), sequence (Q8IDW1 1-305): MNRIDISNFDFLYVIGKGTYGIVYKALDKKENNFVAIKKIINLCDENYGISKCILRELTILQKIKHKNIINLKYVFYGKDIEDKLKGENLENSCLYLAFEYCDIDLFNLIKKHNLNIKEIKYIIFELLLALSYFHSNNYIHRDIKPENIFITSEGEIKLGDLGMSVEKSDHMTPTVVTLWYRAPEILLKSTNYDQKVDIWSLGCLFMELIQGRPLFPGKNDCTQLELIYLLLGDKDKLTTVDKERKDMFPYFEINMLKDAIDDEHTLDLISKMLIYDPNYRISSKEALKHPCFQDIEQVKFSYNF
L-lactate dehydrogenase (Plasmodium falciparum (isolate CDC / Honduras)), sequence (Q27743 whole entry, looked up): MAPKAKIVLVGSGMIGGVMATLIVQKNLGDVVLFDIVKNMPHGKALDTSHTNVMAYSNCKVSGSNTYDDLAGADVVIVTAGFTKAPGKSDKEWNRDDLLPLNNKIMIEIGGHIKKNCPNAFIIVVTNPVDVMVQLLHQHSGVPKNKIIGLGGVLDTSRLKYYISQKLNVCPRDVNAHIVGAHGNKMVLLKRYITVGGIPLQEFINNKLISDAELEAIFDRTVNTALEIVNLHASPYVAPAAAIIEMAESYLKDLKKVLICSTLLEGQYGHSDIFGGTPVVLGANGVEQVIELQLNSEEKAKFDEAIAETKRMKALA
Calcium-dependent protein kinase 1 (Plasmodium falciparum (isolate 3D7)), sequence (P62344 whole entry, looked up): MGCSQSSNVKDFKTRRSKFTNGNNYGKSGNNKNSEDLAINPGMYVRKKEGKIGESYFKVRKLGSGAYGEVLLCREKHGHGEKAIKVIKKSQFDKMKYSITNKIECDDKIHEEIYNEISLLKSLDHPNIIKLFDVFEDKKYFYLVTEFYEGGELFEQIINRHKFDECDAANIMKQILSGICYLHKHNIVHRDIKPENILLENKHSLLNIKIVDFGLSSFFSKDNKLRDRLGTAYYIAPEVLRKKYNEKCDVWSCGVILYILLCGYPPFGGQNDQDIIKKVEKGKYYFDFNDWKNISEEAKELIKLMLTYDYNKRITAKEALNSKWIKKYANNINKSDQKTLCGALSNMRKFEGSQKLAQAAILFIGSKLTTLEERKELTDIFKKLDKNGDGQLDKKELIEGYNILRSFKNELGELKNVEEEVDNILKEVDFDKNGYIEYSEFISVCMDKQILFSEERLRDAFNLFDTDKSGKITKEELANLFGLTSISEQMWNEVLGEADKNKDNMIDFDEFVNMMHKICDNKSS
Protein kinase 7 (PK7), Plasmodium falciparum 3D7 (PF3D7_0213400), sequence (Q7YTF7 1-343): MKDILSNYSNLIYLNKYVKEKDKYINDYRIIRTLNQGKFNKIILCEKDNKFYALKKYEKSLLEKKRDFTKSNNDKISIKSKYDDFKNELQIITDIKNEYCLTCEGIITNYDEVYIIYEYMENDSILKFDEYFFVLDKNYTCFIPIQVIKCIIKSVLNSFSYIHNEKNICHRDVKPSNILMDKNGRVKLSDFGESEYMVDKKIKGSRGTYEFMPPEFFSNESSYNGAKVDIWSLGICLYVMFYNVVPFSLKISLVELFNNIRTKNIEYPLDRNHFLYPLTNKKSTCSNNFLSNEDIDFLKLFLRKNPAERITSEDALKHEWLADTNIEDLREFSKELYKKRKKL

Cc1cccc2[nH]c(-c3ccc(-c4ccc(NC(=O)NCc5ccccc5)cc4)s3)nc12
inactive: growth inhibition [1] 8% | inhibition [3] 5% | outcome [5] | outcome [6] | outcome [7] | outcome [8]
active: inhibition [2] 79% | growth inhibition [4] 93%

Cc1cc(=O)c(-c2ccc(Oc3ccc(F)cc3)cc2)c(C)[nH]1
inactive: inhibition [2] -3% | inhibition [3] 3% | outcome [5] | outcome [6] | outcome [7] | outcome [8]
active: growth inhibition [1] 59% | growth inhibition [4] 85%

Oc1ccc(CCNc2nc(NCc3ccccc3-c3ccc(C(F)(F)F)cc3)nc(NC3CCNCC3)n2)cc1
active: growth inhibition [4] 97%
inactive: growth inhibition [1] 2% | inhibition [2] 12% | inhibition [3] 4% | outcome [5] | outcome [6] | outcome [7] | outcome [8]

O=c1ccc2ccc(F)c3c2n1CC3CN1CCC(NCc2cccc(-c3ccccc3F)c2)CC1 (stereo not drawn)
active: growth inhibition [4] 100%
inactive: growth inhibition [1] 6% | inhibition [2] 29% | inhibition [3] -1% | outcome [5] | outcome [6] | outcome [7] | outcome [8]

CNC(=O)c1cnc(Nc2ccc(N3CCN(C)CC3)c(C)c2)nc1NC
active: growth inhibition [4] 97%
inactive: growth inhibition [1] 38% | inhibition [2] 19% | inhibition [3] -1% | outcome [5] | outcome [6] | outcome [7] | outcome [8]

Cc1cc(=O)c2cc(-c3ccc(OC(F)(F)F)cc3)ccc2[nH]1
active: growth inhibition [1] 95% | growth inhibition [4] 96%
inactive: inhibition [2] -3% | inhibition [3] 3% | outcome [5] | outcome [6] | outcome [7] | outcome [8]

Cc1ccc(C(=O)Nc2cccc(CN3CCCN(Cc4ccc(O)cc4)CC3)c2)s1
active: growth inhibition [4] 90%
inactive: growth inhibition [1] 23% | inhibition [2] 17% | inhibition [3] -4% | outcome [5] | outcome [6] | outcome [7] | outcome [8]

CC(=NN=C(N)N)c1ccc2ccc3ccccc3c2c1
inactive: growth inhibition [1] 23% | inhibition [2] 14% | inhibition [3] -7% | outcome [5] | outcome [6] | outcome [7] | outcome [8]
active: growth inhibition [4] 97%

Cc1cccc(-c2nc(Nc3ccncc3)c3ccc([N+](=O)[O-])cc3n2)n1
active: growth inhibition [4] 87%
inactive: growth inhibition [1] 13% | inhibition [2] -9% | inhibition [3] -1% | outcome [5] | outcome [6] | outcome [7] | outcome [8]

O=S(=O)(c1c(Cl)cccc1Cl)N1CCCCC(c2ccc(C(F)(F)F)cc2)=N1
active: growth inhibition [1] 98% | growth inhibition [4] 99%
inactive: inhibition [2] 11% | inhibition [3] -2% | outcome [5] | outcome [6] | outcome [7] | outcome [8]

CCCCNC(=O)c1cc(CNC2CCCCC2)ccc1-c1cccc(CNCc2ccc(-c3ccccc3)cc2)c1
inactive: inhibition [3] 0% | outcome [5] | outcome [6] | outcome [7] | outcome [8]
active: growth inhibition [1] 85% | inhibition [2] 100% | growth inhibition [4] 100%

O=C(Nc1ccc2c(c1)CCC2)c1ccc(N2CCN(c3ccncc3)CC2)cc1
active: growth inhibition [1] 75% | inhibition [2] 72% | growth inhibition [4] 101%
inactive: inhibition [3] 4% | outcome [5] | outcome [6] | outcome [7] | outcome [8]

O=C(Nc1cccc(CN2CCN(C(=O)c3ccccc3)CC2)c1)c1ccco1
active: growth inhibition [4] 95%
inactive: growth inhibition [1] 42% | inhibition [2] 6% | inhibition [3] -2% | outcome [5] | outcome [6] | outcome [7] | outcome [8]

Oc1ccccc1Nc1nc(NCc2ccco2)c2ccccc2n1
active: growth inhibition [1] 71% | growth inhibition [4] 99%
inactive: inhibition [2] 0% | inhibition [3] 3% | outcome [5] | outcome [6] | outcome [7] | outcome [8]

Cc1[nH]c(C)c(-c2ccc(-c3ccc(OC(F)(F)F)cc3)nc2)c(=O)c1Br
active: growth inhibition [1] 97% | growth inhibition [4] 97%
inactive: inhibition [2] 26% | inhibition [3] 3% | outcome [5] | outcome [6] | outcome [7] | outcome [8]

O=C(Cc1ccc(Cl)cc1)NC1CCN(c2ccnc3cc(Cl)ccc23)C1 (stereo not drawn)
inactive: inhibition [2] 13% | inhibition [3] -3% | outcome [5] | outcome [6] | outcome [7] | outcome [8]
active: growth inhibition [1] 99% | growth inhibition [4] 82%

CCNCc1ccc(-c2cc3ncnc(Nc4ccc(OCc5cccc(F)c5)c(Cl)c4)c3s2)[nH]1
inactive: inhibition [2] 22% | inhibition [3] 6% | outcome [5] | outcome [6] | outcome [7] | outcome [8]
active: growth inhibition [1] 74% | growth inhibition [4] 103%

CCc1ccc(-n2c(=O)c3cccnc3n2CC(=O)NC2CCCC2)cc1
inactive: growth inhibition [1] 27% | inhibition [2] -1% | inhibition [3] -7% | outcome [5] | outcome [6] | outcome [7] | outcome [8]
active: growth inhibition [4] 98%

Cn1cncc1CCN(Cc1ccc(-c2ccc(C(F)(F)F)cc2)cc1)C(=O)Cn1c(SCc2cccc(F)c2F)cc(=O)c2ccccc21
inactive: inhibition [2] 24% | inhibition [3] -5% | outcome [5] | outcome [6] | outcome [7] | outcome [8]
active: growth inhibition [1] 90% | growth inhibition [4] 99%

CCN(CC)CCN(Cc1ccc(-c2ccc(C(F)(F)F)cc2)cc1)C(=O)Cn1c(CCc2cc(F)cc(F)c2F)nc(=O)c2ccccc21
inactive: inhibition [2] 36% | inhibition [3] 1% | outcome [5] | outcome [6] | outcome [7] | outcome [8]
active: growth inhibition [1] 77% | growth inhibition [4] 101%

O=C(NCC1CCC(CNCCCc2ccccc2)CC1)c1cc(Cl)cc(Cl)c1 (stereo not drawn)
active: inhibition [2] 58% | growth inhibition [4] 89%
inactive: growth inhibition [1] 13% | inhibition [3] -1% | outcome [5] | outcome [6] | outcome [7] | outcome [8]

COc1cc(Nc2nccc(N3CCC(NC(=O)C(C)c4ccc(Cl)cc4)C3)n2)cc(OC)c1OC (stereo not drawn)
inactive: inhibition [2] 2% | inhibition [3] -7% | outcome [5] | outcome [6] | outcome [7] | outcome [8]
active: growth inhibition [1] 90% | growth inhibition [4] 97%

COc1cc(-c2ccccc2)ccc1C(=O)Nc1ccc2c(c1)N(C)CCC2
active: growth inhibition [1] 75% | growth inhibition [4] 85%
inactive: inhibition [2] 15% | inhibition [3] -4% | outcome [5] | outcome [6] | outcome [7] | outcome [8]

COc1cc2nc(N3CCC(CNC(=O)c4ccc(-c5ccc(Cl)cc5)cc4)CC3)nc(N)c2cc1OC
inactive: inhibition [3] 8% | outcome [5] | outcome [6] | outcome [7] | outcome [8]
active: growth inhibition [1] 101% | inhibition [2] 99% | growth inhibition [4] 100%

CC(=O)Nc1cccc(CNc2cc(C)nc(Nc3ccc(C)cc3)n2)c1
inactive: growth inhibition [1] 23% | inhibition [2] 18% | inhibition [3] 0% | outcome [5] | outcome [6] | outcome [7] | outcome [8]
active: growth inhibition [4] 82%

Cc1ccc(NC(=O)Nc2ccc(Cl)c(C(F)(F)F)c2)cc1-c1ccc(C(=O)Nc2ccncc2)cc1
active: growth inhibition [1] 99% | inhibition [2] 77% | growth inhibition [4] 99%
inactive: inhibition [3] 3% | outcome [5] | outcome [6] | outcome [7] | outcome [8]

O=C(Nc1ccccc1)N(Cc1ccc(-c2ccc(CNC3CCCC3)cc2)cc1)C1CCN(Cc2ccccc2)CC1
inactive: inhibition [2] 34% | inhibition [3] -5% | outcome [5] | outcome [6] | outcome [7] | outcome [8]
active: growth inhibition [1] 61% | growth inhibition [4] 100%

CCOc1ccc(-c2nonc2NC(=O)c2ccccc2OC)cc1OCC
active: growth inhibition [1] 99% | growth inhibition [4] 100%
inactive: inhibition [2] 24% | inhibition [3] -3% | outcome [5] | outcome [6] | outcome [7] | outcome [8]

CCN(CC)CCN(Cc1ccc(-c2ccc(C(F)(F)F)cc2)cc1)C(=O)Cn1cc(Cc2cnn(C)c2)c(=O)nc1/C=C/c1cccc(F)c1F
active: growth inhibition [1] 98% | growth inhibition [4] 95%
inactive: inhibition [2] 11% | inhibition [3] -2% | outcome [5] | outcome [6] | outcome [7] | outcome [8]

Cc1cccc2[nH]c(-c3ccc(-c4cccc(NC(=O)Nc5ccsc5)c4)s3)nc12
active: growth inhibition [4] 100%
inactive: growth inhibition [1] 29% | inhibition [2] 30% | inhibition [3] -3% | outcome [5] | outcome [6] | outcome [7] | outcome [8]

O=C(/C=C/c1ccc(Cl)cc1)Nc1ccc2nc(CN3CCCC3)ccc2c1
inactive: growth inhibition [1] 30% | inhibition [2] 47% | inhibition [3] -2% | outcome [5] | outcome [6] | outcome [7] | outcome [8]
active: growth inhibition [4] 85%

O=C(Nc1ccc(-c2nc3ccccc3[nH]2)cc1)c1cnc(Cl)c(Cl)c1
inactive: inhibition [2] 11% | inhibition [3] 0% | outcome [5] | outcome [6] | outcome [7] | outcome [8]
active: growth inhibition [1] 95% | growth inhibition [4] 102%

CCCNc1ccc(-c2cc(C(N)=O)c3[nH]cc(C4CCN(S(=O)(=O)CC)CC4)c3c2)cn1
active: growth inhibition [4] 99%
inactive: growth inhibition [1] 42% | inhibition [2] 6% | inhibition [3] -1% | outcome [5] | outcome [6] | outcome [7] | outcome [8]

NC(N)=NC(=O)Nc1cc(Cl)c(Br)c(Cl)c1
inactive: inhibition [2] 6% | inhibition [3] 4% | outcome [5] | outcome [6] | outcome [7] | outcome [8]
active: growth inhibition [1] 101% | growth inhibition [4] 101%

COc1cccc2c(Oc3ccccc3C)ccnc12
inactive: growth inhibition [1] 45% | inhibition [2] -7% | inhibition [3] 4% | outcome [5] | outcome [6] | outcome [7] | outcome [8]
active: growth inhibition [4] 85%

COc1ccc(-c2csc(NC(=O)CCC(=O)O)n2)cc1OC
inactive: growth inhibition [1] -2% | inhibition [3] 5% | outcome [5] | outcome [6] | outcome [7] | outcome [8]
active: inhibition [2] 63% | growth inhibition [4] 94%

Oc1cccc(Nc2ccnc3cc(-c4ccccn4)ccc23)c1
inactive: inhibition [2] 24% | inhibition [3] -3% | outcome [5] | outcome [6] | outcome [7] | outcome [8]
active: growth inhibition [1] 98% | growth inhibition [4] 96%

O=C(Nc1ccc(N2CCN(C(=O)C=Cc3ccccc3)CC2)c(Cl)c1)c1ccc([N+](=O)[O-])o1
active: growth inhibition [1] 90% | inhibition [2] 98% | growth inhibition [4] 97%
inactive: inhibition [3] -5% | outcome [5] | outcome [6] | outcome [7] | outcome [8]

N#Cc1ccc2[nH]cc(-c3cn4cc(SC5CCCC5)ccc4n3)c2c1
active: growth inhibition [4] 92%
inactive: growth inhibition [1] 21% | inhibition [2] 1% | inhibition [3] 3% | outcome [5] | outcome [6] | outcome [7] | outcome [8]

O=C(C=Cc1cn(-c2ccccc2)nc1-c1ccccc1)N1CCN(c2ccncc2)CC1
active: growth inhibition [4] 90%
inactive: growth inhibition [1] 20% | inhibition [2] 11% | inhibition [3] 2% | outcome [5] | outcome [6] | outcome [7] | outcome [8]

COc1cc2c(cc1S(=O)(=O)c1ccc(COc3ccc(C(F)(F)F)cc3)cc1)CNCC2
active: growth inhibition [1] 89% | growth inhibition [4] 103%
inactive: inhibition [2] 32% | inhibition [3] 5% | outcome [5] | outcome [6] | outcome [7] | outcome [8]

Reference: PubChem BioAssay
